KCNH2 3.1 inh = KCNH2 3.1 (human) potassium channel inhibition; U2OS KCNH2 3.1, thallium flux FluxOr; hits give low values; activity change, % (tested at about 1.8 µM); hit rate 0.95% among 340,000;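 active = maximum activity change below -70%; inconclusive = maximum activity change from -70% to -50%; inactive = maximum activity change above -50%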;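 note: thallium influx rate constant from kinetic fluorescence after stimulation buffer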
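U2OS cells transduced with KCNH2 3.1 mutant virus (1.77 x 10^8 /mL, 4 h), plated overnight at 37 C, loaded 45 min with FluxOr dye plus Red40 quencher. Thallium flux rate constant from kinetic reads after stimulation buffer, normalised to controls.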
Six1-Eya2 inh = blocks human Six1 binding to Eya2; AlphaScreen GST-Six1/His-Eya2 binding, biochemical; hits give low values; activity change, % (concentration not given with the values); hit rate 0.56% among 360,000; Q15475+O00167
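AlphaScreen luminescence read after one hour at 37 °C in darkness. Pin-transferred compounds met GST-Six1 and His-Eya2 protein (5X stock 250 nM/500 nM) plus glutathione donor and Ni-chelate acceptor beads (5X, 50 ug/mL).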
hERG WT inh = blocks the wildtype human KCNH2 potassium channel. U2OS, BacMam KCNH2, thallium flux FluxOr; hits give low values. Q12809. activity change, % at 1.84 µM. hit rate 0.37% among 340,000;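 active = maximum activity change below -70%; inconclusive = maximum activity change between -70% and -50%; inactive = maximum activity change above -50%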
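U2OS cells transduced with wild-type KCNH2 virus are loaded with FluxOr dye for 45 min, and thallium flux is measured in kinetic reads before and after stimulation buffer. Rate constants are normalized to DMSO controls.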
KDM4E inh = blocks human JMJD2E demethylase activity. B2RXH2. JMJD2E catalytic domain, FDH-coupled NADH fluorescence (FDH is formaldehyde dehydrogenase). Potency, µM (top dose mostly 57.1 µM), for inactives: at the highest dose activity change, negative = inhibition, hits mostly inhibitors. hit rate 1.6% among 230,000; active = well fitted inhibition curve with a large enough effect, not every such curve was filed as active; inconclusive = small, poorly fitted or top-dose-only effect, or another doubt; inactive = no such curve, though single readings can be large or run the other way;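 note: potency is the fitted concentration of half-maximal effect; 0% = wells with enzyme and -100% = buffer wells without enzyme; nearly all actives have a fitted effect of over 50% in size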
Target sequence (B2RXH2 1-337 limits assumed): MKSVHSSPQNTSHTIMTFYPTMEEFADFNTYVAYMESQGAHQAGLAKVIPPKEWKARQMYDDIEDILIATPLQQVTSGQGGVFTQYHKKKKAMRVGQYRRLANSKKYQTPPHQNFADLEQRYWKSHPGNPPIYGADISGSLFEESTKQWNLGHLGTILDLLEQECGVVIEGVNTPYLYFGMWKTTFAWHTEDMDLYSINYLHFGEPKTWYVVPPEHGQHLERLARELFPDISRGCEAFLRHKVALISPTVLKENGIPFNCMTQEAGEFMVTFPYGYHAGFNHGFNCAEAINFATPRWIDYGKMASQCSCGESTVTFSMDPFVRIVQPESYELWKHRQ
CtBP-E1A inh = inhibitors of CtBP/E1A interaction; AlphaScreen GST-E1A/His-CtBP binding, 1536-well; hits give low values; activity change, % (concentration not given with the values); hit rate 0.49% among 340,000
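Steps: dispense buffer (Tris pH 8.0, NaCl 300 mM, TCEP 1 mM, BSA, Tween 20); add 5X protein mix (GST-E1A, His-CtBP, 125 nM each); pin 23 nL compound; 2 h at 37 °C, dark; add 5X beads (50 ug/mL); 1 h; read.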
* = called active by the depositor; ? = inconclusive; . = no result shown. Hits are enriched below; roughly 2% of the tested compounds scored in any of these assays. Cut-off read from the data, not from the text of the source, unless noted: active = activity change below about -65%; inconclusive = mostly about -30% to -63%; inactive = weaker than that. Unless noted, % is set by controls: 0 for no effect and ±100 for the full control effect.

SMILES | KCNH2 3.1 inh | Six1-Eya2 inh | hERG WT inh | KDM4E inh | CtBP-E1A inh
COC(=O)N1[C@H](C)C=C[C@]1(Cc1ccccc1)C(=O)NCc1ccccn1 | . | . | . | -2% | .
COCCCNC(=O)CN(c1cc(Cl)cc(Cl)c1)S(C)(=O)=O | 4 | 6 | -16 | 1% | 5
C#Cc1ccc(CN2CCC(Oc3cc(C(=O)NC4CC4)ccc3OC)CC2)cc1 | -103* | 0 | -99* | . | .
N#Cc1nc(COc2ccc(-c3ccccc3)cc2)oc1NCCCN1CCOCC1 | ? | -25 | 14 | 13% | -18
O=C(NC1CCN(C(=O)Nc2cccc(Cl)c2)CC1)C1CCCCC1 | -73* | 5 | -9 | . | -8
Cc1ccc(NC(=O)COC(=O)c2nn(C)cc2Cl)cc1 | -6 | 3 | 6 | . | -4
COc1ccc(NC(=O)N(C)C[C@H]2Oc3ccc(NS(=O)(=O)c4ccc(F)cc4)cc3C(=O)N([C@H](C)CO)C[C@@H]2C)cc1 | -24 | -6 | 2 | . | -7
Cn1ccnc1/C(=N\NC(=O)c1ccccc1)c1cccc([N+](=O)[O-])c1 | -11 | -4 | -3 | -5% | -1
Cc1cc(C)nc(NS(=O)(=O)c2ccc(NS(=O)(=O)c3ccsc3)cc2)n1 | -89* | -2 | 3 | -4% | .
OCCN(Cc1ccccn1)Cc1ccccn1 | . | -90* | . | . | -89*
Fc1ccc(Nc2nc(NCc3ccco3)c3ccccc3n2)cc1 | -92* | -3 | -13 | ? | .
CN1CCc2cccc3c2[C@@H]1Cc1ccc(O)c(O)c1-3 | . | -4 | . | 32µM* | 1
C#CCN(C(=O)c1cc(COc2ccc(C)c(C)c2)on1)C1CCCCC1 | . | 7 | -7 | . | 19
CC(C)=CCC1=C(OCC(=O)O)C(=O)c2ccccc2C1=O | 9 | -1 | 8 | 14µM* | .
CN1CCN(C2=C(NS(=O)(=O)c3cccs3)C(=O)c3ccccc3C2=O)CC1 | -9 | -13 | 11 | -5% | -23
CC1(C)CC(=O)c2sc(NS(=O)(=O)c3ccc(Br)cc3)nc2C1 | 16 | 2 | -12 | -7% | 3
CCOC(=O)c1ccc(NC(=O)CSc2nnc(-c3cccs3)n2CC)cc1 | -93* | 2 | 2 | ? | 2
O=C1CC(c2ccccc2)n2nc(NC(=O)c3ccccc3)nc2N1 (stereo unspecified) | . | -1 | 1 | ? | 2
CCOc1cc(C(=S)N2CCCCC2)ccc1OCC(=O)NCc1ccccc1 | 1 | -3 | -5 | 2% | -7
O=C(N/N=C\c1cccc([N+](=O)[O-])c1O)C1COc2ccccc2O1 (stereo unspecified) | 5 | -88* | -15 | ? | -96*
O=C(O)C(Cc1c[nH]c2ccccc12)N1Cc2ccccc2C1=O (stereo unspecified) | 18 | -6 | -7 | 3% | ?
CN(Cc1cccs1)C(=O)COc1cccc(-n2cnnn2)c1 | -15 | -1 | -78* | 0% | 0
COc1ccc(CNC(=O)COc2ccc(S(=O)(=O)N3CCCCC3)cc2)cc1 | -13 | -7 | -131* | . | 5
COc1ccc(OCCC(=O)OCC(=O)c2ccc[nH]2)cc1 | 8 | 2 | -5 | -3% | -3
CC(=O)N/N=C/c1cc(C(C)(C)C)cc(/C=N/NC(C)=O)c1O | -9 | -76* | -3 | 22µM* | -88*
SMILES | KCNH2 3.1 inh | Six1-Eya2 inh | hERG WT inh | KDM4E inh | CtBP-E1A inh
NC(=O)CCCn1c(C(=O)c2cc(Cl)c(N)c(Cl)c2)c2ccc(C(F)(F)F)cc2[n+]1[O-] | -85* | -11 | 4 | . | -4
COc1cc(/C=N/NC(=O)CCC(=O)NCc2ccccc2)cc(OC)c1OC | 16 | -12 | 10 | -13% | -66*
O=C(COC(=O)c1ccc(Cl)c(S(=O)(=O)N2CCN(c3ccc(F)cc3)CC2)c1)Nc1cccc(Cl)c1 | -82* | -11 | -16 | -7% | 0
O=C(CSc1nnc(C2CC2)n1C1CC1)c1ccccc1F | -11 | -6 | -13 | . | .
COc1ccccc1Oc1nnnn1-c1ccc(C(N)=O)cc1 | -85* | -1 | -22 | -5% | 6
O=C(Nc1cc(Cl)ccc1Oc1ccccc1)C1=COCCO1 | -74* | 4 | 6 | . | 4
O=C(N/N=C/c1cc(Br)cc(Cl)c1O)c1ccc2c(c1)OCO2 | -8 | -81* | 2 | . | -83*
CCC(=O)c1ccc(N2CCC(C)CC2)c(F)c1 | 13 | 22 | 0 | 6% | 16
Cc1ccc(C)c(N(CC(=O)Nc2ccccc2C(=O)NCc2ccco2)S(=O)(=O)c2ccccc2)c1 | -18 | -5 | -12 | 4µM* | -8
CC(C)(C)c1nnc(NC(=S)Nc2ccccc2)s1 | -3 | -14 | 0 | -2% | 1

High-throughput results (PubChem BioAssay)
